# Activity calls are given as the source filed them.
# Key:
# [1] = binders of probe aFSTL3 on microarray, primary screen, stem cell growth factor project, biochemical, small-molecule microarray, fluorescence 635/667 (AID 1064); conditions: higher = more signal;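 also: measures binding of the biotinylated anti-FSTL3 antibody to printed compounds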
# [2] = binders from COS7 lysate, DM2A8 probe, primary screen, torsin A project, cell lysate, small-molecule microarray, fluorescence 635/667 (AID 1065); conditions: higher = more signal, COS7 lysate expressing mutant human TOR1A
# [3] = binders of probe aFGF2 on microarray, primary screen, stem cell growth factor project, biochemical, small-molecule microarray, fluorescence 635/667 (AID 1067); conditions: higher = more signal;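 also: measures binding of biotinylated aFGF2 protein to printed compounds on slides; z-score merges feature fluorescence and signal-to-noise across triplicate slides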
# [4] = binders of probe aFGF10 on microarray, primary screen, stem cell growth factor project, biochemical, small-molecule microarray, fluorescence 635/667 (AID 1071); conditions: higher = more signal;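 also: score merges 667 nm spot intensity and signal to noise from triplicate slides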
# [5] = target: Neurogenic locus notch homolog protein 2 (Homo sapiens) (UniProt Q04721); test: Notch2 binders on small-molecule microarrays, primary screen, biochemical, small-molecule microarray, 635 nm fluorescence, stem cell growth factors (AID 1073); conditions: Notch2 binding, higher = more signal
# Sequence of Neurogenic locus notch homolog protein 2 (Homo sapiens) (Q04721 whole entry, looked up, canonical isoform): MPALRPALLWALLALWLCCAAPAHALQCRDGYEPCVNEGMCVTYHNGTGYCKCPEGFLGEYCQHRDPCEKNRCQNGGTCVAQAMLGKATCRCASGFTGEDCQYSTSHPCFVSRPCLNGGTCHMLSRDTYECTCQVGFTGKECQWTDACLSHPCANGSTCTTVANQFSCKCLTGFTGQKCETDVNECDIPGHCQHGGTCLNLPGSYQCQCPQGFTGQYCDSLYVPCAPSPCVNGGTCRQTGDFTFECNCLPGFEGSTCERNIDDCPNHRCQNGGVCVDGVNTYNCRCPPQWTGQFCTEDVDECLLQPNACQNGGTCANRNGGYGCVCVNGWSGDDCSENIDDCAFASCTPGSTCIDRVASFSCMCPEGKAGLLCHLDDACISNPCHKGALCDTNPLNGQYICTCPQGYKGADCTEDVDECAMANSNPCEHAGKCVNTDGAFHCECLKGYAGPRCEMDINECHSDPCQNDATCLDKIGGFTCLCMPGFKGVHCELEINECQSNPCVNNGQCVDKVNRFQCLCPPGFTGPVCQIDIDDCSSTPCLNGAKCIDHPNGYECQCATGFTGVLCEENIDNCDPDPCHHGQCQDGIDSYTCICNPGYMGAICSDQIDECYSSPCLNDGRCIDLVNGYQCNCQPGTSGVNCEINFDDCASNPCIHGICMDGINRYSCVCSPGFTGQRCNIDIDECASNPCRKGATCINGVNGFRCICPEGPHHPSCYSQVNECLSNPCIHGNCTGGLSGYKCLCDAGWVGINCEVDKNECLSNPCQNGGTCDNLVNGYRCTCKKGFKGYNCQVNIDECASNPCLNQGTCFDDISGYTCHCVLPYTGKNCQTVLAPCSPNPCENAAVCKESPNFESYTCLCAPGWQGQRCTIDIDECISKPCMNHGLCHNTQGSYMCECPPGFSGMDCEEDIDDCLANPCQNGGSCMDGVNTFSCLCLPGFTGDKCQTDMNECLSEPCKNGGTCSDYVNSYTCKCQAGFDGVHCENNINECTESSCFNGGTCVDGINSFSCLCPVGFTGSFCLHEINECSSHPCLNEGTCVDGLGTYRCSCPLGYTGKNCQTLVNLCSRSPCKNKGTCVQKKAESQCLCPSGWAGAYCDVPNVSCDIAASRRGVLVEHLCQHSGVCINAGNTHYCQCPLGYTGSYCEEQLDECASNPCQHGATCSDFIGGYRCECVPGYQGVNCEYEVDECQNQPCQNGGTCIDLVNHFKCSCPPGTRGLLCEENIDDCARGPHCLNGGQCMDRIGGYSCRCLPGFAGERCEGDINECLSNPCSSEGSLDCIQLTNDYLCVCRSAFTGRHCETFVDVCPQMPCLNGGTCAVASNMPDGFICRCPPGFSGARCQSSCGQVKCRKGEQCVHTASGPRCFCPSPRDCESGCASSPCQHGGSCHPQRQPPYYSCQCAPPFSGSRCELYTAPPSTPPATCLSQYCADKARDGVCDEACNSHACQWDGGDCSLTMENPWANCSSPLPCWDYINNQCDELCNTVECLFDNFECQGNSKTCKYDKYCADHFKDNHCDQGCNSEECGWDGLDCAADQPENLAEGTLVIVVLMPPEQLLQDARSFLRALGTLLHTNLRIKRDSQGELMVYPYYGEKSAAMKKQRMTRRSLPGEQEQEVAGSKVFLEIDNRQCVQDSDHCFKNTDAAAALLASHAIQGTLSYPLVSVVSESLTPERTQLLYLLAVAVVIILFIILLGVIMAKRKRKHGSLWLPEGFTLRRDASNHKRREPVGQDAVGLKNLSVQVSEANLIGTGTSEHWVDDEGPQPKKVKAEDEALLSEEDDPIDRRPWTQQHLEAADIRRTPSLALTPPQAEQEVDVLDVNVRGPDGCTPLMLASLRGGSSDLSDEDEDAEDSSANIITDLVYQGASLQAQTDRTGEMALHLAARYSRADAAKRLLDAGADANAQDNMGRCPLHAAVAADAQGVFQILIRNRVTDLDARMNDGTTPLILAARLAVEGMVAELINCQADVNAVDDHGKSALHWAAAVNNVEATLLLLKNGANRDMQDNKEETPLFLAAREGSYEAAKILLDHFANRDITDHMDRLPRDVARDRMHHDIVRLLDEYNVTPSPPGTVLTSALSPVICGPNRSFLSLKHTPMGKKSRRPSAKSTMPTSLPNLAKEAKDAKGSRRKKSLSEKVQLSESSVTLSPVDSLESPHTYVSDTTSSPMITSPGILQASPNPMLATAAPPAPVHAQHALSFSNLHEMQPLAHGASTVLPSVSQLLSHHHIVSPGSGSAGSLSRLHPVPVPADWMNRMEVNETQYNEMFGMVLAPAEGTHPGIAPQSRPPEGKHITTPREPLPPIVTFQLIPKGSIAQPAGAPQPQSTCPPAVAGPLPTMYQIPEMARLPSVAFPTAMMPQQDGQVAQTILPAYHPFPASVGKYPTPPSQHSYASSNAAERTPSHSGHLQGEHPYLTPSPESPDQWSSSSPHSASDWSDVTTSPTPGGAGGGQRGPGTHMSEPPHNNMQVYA
# [6] = target: Pro-neuregulin-1, membrane-bound isoform (Homo sapiens) (UniProt Q02297); test: NRG1 binders on small-molecule microarrays, primary screen, psychiatric disease protein project, biochemical, small-molecule microarray, fluorescence 635/667 (AID 1075); conditions: NRG1 binding, 635 nm fluorescence, higher = more signal;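 also: score combines 667 nm spot fluorescence with signal to noise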
# Sequence of Pro-neuregulin-1, membrane-bound isoform (Homo sapiens) (Q02297 whole entry, looked up, the tested form may be a part, canonical isoform): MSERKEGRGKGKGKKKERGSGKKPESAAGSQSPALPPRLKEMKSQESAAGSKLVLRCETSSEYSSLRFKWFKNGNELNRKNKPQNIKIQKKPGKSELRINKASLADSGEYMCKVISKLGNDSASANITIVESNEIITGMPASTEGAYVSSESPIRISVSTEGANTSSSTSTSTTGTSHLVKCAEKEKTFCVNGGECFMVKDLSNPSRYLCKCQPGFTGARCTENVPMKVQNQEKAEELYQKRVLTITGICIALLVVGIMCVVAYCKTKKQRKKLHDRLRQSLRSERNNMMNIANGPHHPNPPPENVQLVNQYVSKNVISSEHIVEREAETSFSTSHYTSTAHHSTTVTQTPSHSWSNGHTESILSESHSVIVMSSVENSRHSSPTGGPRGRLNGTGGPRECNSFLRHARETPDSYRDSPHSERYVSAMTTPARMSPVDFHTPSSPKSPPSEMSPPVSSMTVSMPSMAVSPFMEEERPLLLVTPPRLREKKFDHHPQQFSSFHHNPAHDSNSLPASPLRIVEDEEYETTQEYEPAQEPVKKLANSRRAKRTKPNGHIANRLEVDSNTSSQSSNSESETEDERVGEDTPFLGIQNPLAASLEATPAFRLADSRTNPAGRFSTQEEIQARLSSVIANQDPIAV
# [7] = system: Neuregulin-1 EGF-like domain; test: binders of neuregulin-1 EGF-like domain, primary screen, biochemical, small-molecule microarray, 635 nm fluorescence (AID 1081); conditions: small-molecule microarray binding, higher = more signal;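 also: binding of the protein to compounds printed on small-molecule microarray slides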
# [8] = FRG1 promoter luciferase signal modulators, primary screen, FRG1 inhibition for FSHD, cell-based, C2C12 myotubes, firefly/Renilla luciferase, luminescence (AID 1084); conditions: higher = more signal, called active from +8 up or from −8 down
# [9] = binders of probe aFST on microarray, primary screen, stem cell growth factor project, biochemical, small-molecule microarray, fluorescence 635/667 (AID 1086); conditions: higher = more signal;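 also: score merges 667 nm fluorescence with signal-to-noise of each printed compound spot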
# [10] = binders of probe aHhip on microarray, primary screen, stem cell growth factor project, biochemical, small-molecule microarray, fluorescence 635/667 (AID 1087); conditions: higher = more signal;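 also: score merges spot fluorescence at 667nm with spot signal to noise ratio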
# [11] = system: PRMT1 (protein arginine N-methyltransferase 1); test: PRMT1 binders on small-molecule microarrays, primary screen, biochemical, small-molecule microarray, 635 nm fluorescence (AID 1088); conditions: small-molecule microarray binding, higher = more signal;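 also: binding of Prmt1 protein to compounds spotted on small-molecule microarray slides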
# [12] = yeast growth modulation, basal conditions, primary screen, YJM789 clinical isolate, OD600, 24 h (AID 1089);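 also: growth of clinical yeast isolate S. cerevisiae YJM 789 seeded 1000 cells per well; test concentration not given here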; conditions: S. cerevisiae YJM789 growth, higher = more signal, called active from +8 up or from −8 down
# [13] = fission yeast growth modulation, primary screen, strain 972, OD600, 24 h, no modulator (AID 1090);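 also: basal condition with compound alone and no growth modifier present; test concentration not given here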; conditions: S. pombe 972 growth, higher = more signal, called active from +8 up or from −8 down
# [14] = S. cerevisiae growth modulation with rapamycin, primary screen, strain BY4716, OD600, 96 h (AID 1091); conditions: higher = more signal, called active from +8 up or from −8 down; also: test concentration not given here
# [15] = target: Torsin-1A-interacting protein 2 (Homo sapiens) (UniProt Q8NFQ8); test: LULL1 binders on small-molecule microarray, primary screen, cell lysate, human LULL1 lysate, 635/667 nm fluorescence (AID 1092); conditions: hLULL1 lysate binding, 635 nm fluorescence, higher = more signal;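 also: probe is lysate of COS7 cells overexpressing human LULL1; score merges per-feature 667 nm fluorescence with signal-to-noise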
# Sequence of Torsin-1A-interacting protein 2 (Homo sapiens) (Q8NFQ8 whole entry, looked up): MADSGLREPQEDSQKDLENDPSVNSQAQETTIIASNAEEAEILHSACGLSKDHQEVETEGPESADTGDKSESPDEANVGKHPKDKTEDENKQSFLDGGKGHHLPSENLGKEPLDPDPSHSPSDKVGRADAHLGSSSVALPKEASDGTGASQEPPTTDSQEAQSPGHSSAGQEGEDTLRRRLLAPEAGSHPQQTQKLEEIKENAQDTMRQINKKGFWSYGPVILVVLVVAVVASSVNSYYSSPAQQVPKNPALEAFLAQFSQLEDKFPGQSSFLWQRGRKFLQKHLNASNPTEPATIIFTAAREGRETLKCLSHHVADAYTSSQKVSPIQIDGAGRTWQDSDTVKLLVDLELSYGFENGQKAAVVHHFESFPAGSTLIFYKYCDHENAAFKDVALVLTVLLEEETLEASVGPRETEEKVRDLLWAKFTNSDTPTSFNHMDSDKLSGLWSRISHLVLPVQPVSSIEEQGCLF
# [16] = E. coli growth modulation, two-sided OD650, primary screen, E. coli filamentation project, strain DRC41, 24 h (AID 1093); conditions: OD650, 24 h, higher = more signal, called active from +8 up or from −8 down;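 also: MC1000 strain lacking acrAB efflux and sulA so SOS filamentation is blocked; test concentration not given here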
# [17] = small-molecule microarray binders of probe aLefty2, primary screen, biochemical, biotinylated probe, 635/667 nm fluorescence (AID 1094); conditions: higher = more signal;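 also: score merges spot fluorescence near 667 nm with spot signal-to-noise ratio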
# [18] = system: Noggin (protein binding on small-molecule microarray); test: Noggin binders on small-molecule microarray, primary screen, biochemical, 635/667 nm fluorescence (AID 1095); conditions: 635 nm fluorescence, higher = more signal;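 also: score merges 667 nm feature fluorescence with signal to noise over triplicate slides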
# [19] = target: Neurogenic locus notch homolog protein 3 (Homo sapiens) (UniProt Q9UM47); test: NOTCH3 binders on small-molecule microarray, primary screen, biochemical, 635/667 nm fluorescence (AID 1096); conditions: NOTCH3 binding, 635 nm fluorescence, higher = more signal
# [20] = small-molecule microarray binders of probe aEGFR, primary screen, biochemical, biotinylated probe, 635/667 nm fluorescence (AID 1097); conditions: higher = more signal;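 also: probe is a biotinylated anti-EGFR antibody binding compounds printed on slides; score combines fluorescence near 667 nm and signal to noise of each spot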
SMILES,composite z-score [1],composite z-score [2],composite z-score [3],composite z-score [4],composite z-score [5],composite z-score [6],composite z-score [7],z-score [8],composite z-score [9],composite z-score [10],composite z-score [11],z-score [12],z-score [13],z-score [14],composite z-score [15],z-score [16],composite z-score [17],composite z-score [18],composite z-score [19],composite z-score [20]
CC1C2C(CCCO)=CC(C3C(=O)N(C(N)=O)C(=O)C23)N1Cc1cccc(OC(F)(F)F)c1 (stereo not given),-0.261,0.913,-0.0558,0.767,0.53,1.18,1.28,1.88 (inactive),0.269,0.0659,1.31,-3.02 (inactive),-0.198 (inactive),0.58 (inactive),2.79,0.262 (inactive),-0.139,0.487,0.628,-0.0828
COc1ccc(C(=O)Nc2ccc(CN3C(=O)[C@@]4(O[C@@H](CC(=O)N(CCO)Cc5ccccc5)[C@H]([Si](C)(C)c5ccc(OC)cc5)[C@H]4C)c4ccccc43)cc2)cc1,-0.0679,0.378,-0.135,0.086,-0.769,0.984,0.921,-2.13 (inactive),-0.263,-0.0074,0.783,-0.884 (inactive),-0.504 (inactive),1.94 (inactive),1.5,1.68 (inactive),-0.116,1.55,0.217,0.0326
CCCCCCc1nc(Cc2cc(OC)c(OC)c(OC)c2)c(C)c2c1[Si](C(C)C)(C(C)C)OC2,-0.491,0.0293,-0.0328,-0.0482,-0.0366,-0.186,0.105,-0.474 (inactive),-0.0696,-0.274,0.829,-0.42 (inactive),-1.61 (inactive),-0.0746 (inactive),0.377,1.59 (inactive),-0.0487,-0.0156,-0.143,0.0172
COCCOC(=O)N1C(=O)[C@@]2(c3cc(C#CCC(C(=O)OC)C(=O)OC)ccc31)[C@H](C(=O)N1CCc3cc(OC)c(OC)cc3C1)[C@H]1C(=O)O[C@H](c3ccccc3)[C@H](c3ccccc3)N1[C@@H]2c1ccccc1OCCO,-0.308,0.399,-0.0608,0.375,1.44,0.875,1.22,-0.223 (inactive),0.651,-0.204,1.53,1.32 (inactive),1.02 (inactive),4.36 (inactive),2.34,1.09 (inactive),-0.0754,1.76,1.01,0.0209
C=C(COC)/C(=C/C[C@@H](OC(=O)c1ccncc1)c1ccccc1OCCO)c1cnc2ccccc2c1,-0.421,0.749,-0.085,0.922,1.58,0.495,1.17,-0.828 (inactive),0.525,-0.159,1.54,-0.564 (inactive),-1.61 (inactive),0.698 (inactive),2.03,1.1 (inactive),-0.0304,1.95,1.02,0.0533
COC(=O)C[C@H]1O[C@]2(C(=O)N(C)c3ccccc32)[C@@H](C)[C@@H]1[Si](C)(C)c1ccccc1,-0.486,0.0686,-0.0767,0.351,0.731,0.033,0.854,-2.11 (inactive),0.333,0.357,1.17,-4.03 (inactive),-5.37 (inactive),-2.45 (inactive),0.687,0.23 (inactive),0.0718,1.23,1.08,-0.0675
C=CCNC(=O)[C@H]1[C@@H]2C(=O)O[C@@H](c3ccccc3)[C@@H](c3ccccc3)N2[C@@H](c2ccc(OCCO)cc2)[C@]12C(=O)N(C(=O)OCCOC)c1ccc(C#CCNC(N)=O)cc12,0.141,0.275,-0.399,0.474,1.41,0.491,0.778,-0.988 (inactive),0.942,-0.246,1.55,1.91 (inactive),0.996 (inactive),4.55 (inactive),1.97,-0.121 (inactive),0.247,1.84,1.11,0.0173
[N-]=[N+]=NCc1ccccc1[C@H]1OC(c2ccc(OCCCO)cc2)=N[C@@]1(Cc1ccccc1N=[N+]=[N-])C(=O)N1CCOCC1,0.439,-0.154,0.156,0.383,1.55,1.96,1.21,-1.31 (inactive),1.07,-0.0994,1.58,-0.8 (inactive),1.23 (inactive),4.53 (inactive),3.36,0.175 (inactive),-0.0133,0.123,1.11,-0.0031
CC(C)c1ccc(NN2C(C(O)c3ccccc3)C=CC3C(=O)N(c4ccccc4)C(=O)C32)cc1 (stereo not given),0.744,0.141,0.117,0.885,1.42,0.905,0.793,1.47 (inactive),1.13,-0.265,0.787,1.54 (inactive),-0.0469 (inactive),0.209 (inactive),2.88,-0.213 (inactive),0.142,-0.621,1.11,0.198
CC(C)N1C(=O)[C@@]2(Cc3ccccc31)c1ccccc1C(=O)N(Cc1ccccc1C(F)(F)F)[C@H]2c1ccc(CO)cc1,-0.303,0.0613,-0.0775,0.108,0.339,0.39,1.46,-0.641 (inactive),0.086,-0.116,1.31,-0.0493 (inactive),-0.706 (inactive),-1.81 (inactive),2.23,-0.569 (inactive),-0.269,0.841,0.99,0.116
